The text below walks through data of PubChem BioAssay (NCI).

The panel holds about 83,000 compounds, 20% with a hit somewhere; the sample as a whole holds those more often.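 Results are percent growth after 48 hours of single-concentration exposure. 100 means growth as in untreated cells, lower positive values show inhibition; negative values down to -100 show cell death.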 Values without a mark were called inactive. Active and inactive are the calls of the source. Rule for the calls: active = growth percent below 10; inactive = the rest.

The test system of the assay is UACC-62 melanoma. Nature of the assay: NCI-60 one-dose screen, 48 h (100 = growth as untreated, 0 = no growth, -100 = all killed). As to conditions: 10 µM unless noted.
Turning to `CCOC(=O)c1cnc2ccc(Br)cc2c1Nc1cccc(S(N)(=O)=O)c1`, the growth was 103%.
On to `CCCCC(CCCCCC(CCCC)C1NC(C)Cc2cc(OC)c(OC)cc21)C1NC(C)Cc2cc(OC)c(OC)cc21` (centres undefined), for which the growth is -70% (active).
As for `O=C(N=c1n(-c2ccccc2)nc2n1CCN2C1=NCCN1C(=O)c1ccc(Cl)cc1)c1ccc(Cl)cc1`, the growth was 73.6%.
Regarding `O=C(OCc1ccc2c(Cl)cc(Cl)c(O)c2n1)N1CCN(C(=O)c2cc3cc(F)ccc3[nH]2)CC1`, the growth was 35.3%.
As for `CC1=C/C(=C(\c2cc(C)c(O)c(C(=O)O)c2)c2c(Cl)cccc2Cl)C=C(C(=O)O)C1=O`, the growth was 94.9%.
Take `COc1ccc(C(=O)CCC(=O)O)cc1`: the growth was 99.7%.
In the case of `CCN(CC)c1ccc(/C=C/C=C2\NC(=O)NC2=O)cc1` it was 33%.
Consider `COc1cc(NCc2ccccc2O)c2ncccc2c1`, for which the growth was 95%.
As for `O=C(Oc1ccc(Cl)cc1[N+](=O)[O-])Oc1ccc(Cl)cc1[N+](=O)[O-]`, the growth is 113%.
With `COc1ccc(-c2cc(-c3ccc(OC)c(OC)c3)nc(SCCCCCC(=O)NO)n2)cc1`, the growth is 24%.
In the case of `O=C(NCCCNC(=O)OCc1ccc2cccc(O)c2n1)OCc1ccc2cccc(O)c2n1`, the growth was 39.6%.
Take `CCCCNC(=O)NS(=O)(=O)Cc1ccccc1`: the growth was 104%.
For `Nc1cccc2c1C(=O)c1cccc(NC(=O)c3ccccc3)c1C2=O`, the growth is 48.4%.
Regarding `Cc1cc(NN=C(c2ccc(O)cc2)c2ccc(O)cc2)c([N+](=O)[O-])cc1[N+](=O)[O-]`, the growth was 69.1%.
